According to PubChem BioAssay (Tox21):
Results filed as inconclusive are left out. Activity calls are given as the source filed them. Unless noted, the call rests on the fitted dose curve.

Columns and labels:
[1] = Nuclear factor erythroid 2-related factor 2/antioxidant responsive element (Nrf2/ARE) small molecule agonists: luciferase reporter gene qHTS assay in human keratinocytes (AID 1919969); further: nearly all actives have a fitted effect of over 35% in size
[2] = biological target: Gonadotropin-releasing hormone receptor (Homo sapiens) (UniProt P30968); experiment: Human gonadotropin-releasing hormone receptor (GnRHR) small molecule agonists, calcium flux assay in GnRHR-HEK293 cells (AID 1920063); further: nearly all actives have a fitted effect of over 35% in size
Summary of the method: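 Cells: HEK293 stably expressing human GnRHR. Steps: overnight (18 h) culture, 1 h calcium dye loading at 37 C, compound addition, kinetic fluorescence read at 480/540 nm. Each compound tested at 15 concentrations in triplicate.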

[3] = biological target: KiSS-1 receptor (Homo sapiens) (UniProt Q969F8); experiment: Human kisspeptin (KISS1R) small molecule agonists, calcium flux assay in KISS1R-HEK293 cells (AID 1920064; active means well fitted activation curve with a large enough effect in the repeat runs)
Summary of the method: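 Cells plated and incubated 18 h; dye added, 1 h at 37 C; compounds in DMSO pinned in; signal read at 480/540 nm every second for 3 min. Each compound tested at 15 concentrations in triplicate.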

[4] = p53 small molecule agonists, cell-based qHTS assay with human liver microsomes (AID 1963577);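 further: p53 response element beta-lactamase reporter cells with liver microsomes plus NADPH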
Summary of the method: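 HLM-supplemented p53RE-bla reporter assay: 16 h compound exposure at 37 C, microsomes and NADPH each 0.5 mg/mL final, read by fluorescence intensity.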

[5] = p53 small molecule agonists, cell-based qHTS assay with rat liver microsomes (AID 1963578)
Summary of the method: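 Quantitative HTS of the Tox21 10K library: p53RE-bla cells, rat liver microsomes plus NADPH at 0.5 mg/mL final each, 16 h at 37 C, beta-lactamase fluorescence detection.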

[6] = p53 small molecule agonists, cell-based qHTS assay with human liver microsomes: qHTS cell viability counter screen (AID 1963579); further: nearly all actives have a fitted effect of over 45% in size
Summary of the method: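 Viability of p53RE-bla cells is measured as CellTiter-Glo luminescence following a 16 h, 37 C incubation with compound, liver microsomes from human donors and NADPH.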

[7] = p53 small molecule agonists, cell-based qHTS assay with rat liver microsomes: qHTS cell viability counter screen (AID 1963580); further: nearly all actives have a fitted effect of over 45% in size
Summary of the method: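 In HCT-116 cells carrying a p53 response element-bla reporter, compounds were metabolically activated in situ by rat liver microsomes with NADPH over 16 h. Cell ATP content then served as the cytotoxicity measure.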

[8] = p53 small molecule agonists, cell-based qHTS assay: qHTS cell viability counter screen (AID 1963581); further: nearly all actives have a fitted effect of over 45% in size
Summary of the method: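 Cells: HCT-116 with p53 response element-driven beta-lactamase. Treatment: 16 h, 37 C, compounds in DMSO. Read: CellTiter-Glo luminescence after 30 min RT.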

[9] = p53 small molecule agonists, cell-based qHTS assay (AID 1963582; active means well fitted activation curve with a large enough effect in the signal ratio in the repeat runs, not every such curve was filed as active; the % refers to the signal ratio)
Summary of the method: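 Quantitative HTS in p53RE-bla cells: after a 5 h settling period, compounds delivered in DMSO were left on cells for 16 h at 37 C, and reporter induction was measured as fluorescence following 2 h substrate loading.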

[10] = biological target: 5-hydroxytryptamine receptor 2A (Homo sapiens) (UniProt P28223); experiment: 5-hydroxytryptamine receptor 2A (HTR2A) small molecule antagonists, cell-based qHTS assay (AID 1963586); further: nearly all actives have a fitted effect of over 45% in size
Summary of the method: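 Antagonist-mode intracellular calcium assay: DOI (4 nM) added after 5 min compound pre-incubation at room temperature to dye-loaded HTR2A-CHO cells. Fluorescence followed for 3 min, sampled every second.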

[11] = biological target: 5-hydroxytryptamine receptor 2A (Homo sapiens) (UniProt P28223); experiment: 5-hydroxytryptamine receptor 2A (HTR2A) small molecule agonists, cell-based qHTS assay (AID 1963587); further: nearly all actives have a fitted effect of over 30% in size
Summary of the method: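 HTR2A-CHO cells, plated 18 h at 37 C/5% CO2, dye-loaded 1 h at 37 C; compounds in DMSO added by pin tool (agonist mode). Intracellular calcium flux read as kinetic fluorescence on FDSS over 2 min at 1 s intervals.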

[12] = biological target: Muscarinic acetylcholine receptor M1 (Homo sapiens) (UniProt P11229); experiment: Cholinergic receptor muscarinic 1 (CHRM1) small molecule antagonists, cell-based qHTS assay (AID 1963588); further: nearly all actives have a fitted effect of over 40% in size
Summary of the method: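 CHRM1-CHO calcium-flux assay, antagonist mode. Cells were seeded 18 h, dye-loaded 1 h at 37 C and given compound for 5 min at RT, then acetylcholine was added at 50nM. FDSS fluorescence was read 3 min; 15 concentrations, three runs.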

[13] = biological target: Muscarinic acetylcholine receptor M1 (Homo sapiens) (UniProt P11229); experiment: Cholinergic receptor muscarinic 1 (CHRM1) small molecule agonists, cell-based qHTS assay (AID 1963589); further: nearly all actives have a fitted effect of over 35% in size
Summary of the method: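 Agonist-mode qHTS in CHO cells stably carrying human muscarinic M1. Intracellular calcium is tracked by fluorescence every second after compound transfer; each compound runs at 15 concentrations in three independent runs.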

[14] = cAMP Responsive Elements (CRE) small molecule agonists, cell-based qHTS assay (AID 1963590)
Summary of the method: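 Agonist mode qHTS in CRE-bla HEK 293T cells: compounds dosed from DMSO for 3 h at 37 C/5% CO2, followed by LiveBLAzer B/G FRET substrate for 2 h at room temperature.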

[15] = cAMP Responsive Elements (CRE) small molecule antagonists, cell-based qHTS assay (AID 1963591; active means well fitted inhibition curve with a large enough effect in the signal ratio in the repeat runs, not every such curve was filed as active; the % refers to the signal ratio)
Summary of the method: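 Antagonist mode: test compounds are co-incubated with the adenylyl cyclase activator NKH477 (0.25 uM final) on CRE-bla HEK293T cells for 3 h at 37 °C, followed by LiveBLAzer substrate loading.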

[16] = biological target: Beta-2 adrenergic receptor (Homo sapiens) (UniProt P07550); experiment: Adrenergic beta2 receptor (ADRB2) small molecule antagonists, cell-based qHTS assay (AID 1963592); further: series mostly up to about 92 µM; nearly all actives have a fitted effect of over 50% in size
Summary of the method: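 Cells (CHO, stable ADRB2 overexpression) incubated 18-20hr at 37C; compounds added from DMSO; agonist mix (1nM isoproterenol, 100uM IBMX, 25uM Ro-20-1724) added; 0.5hr RT; d2-cAMP and anti-cAMP-cryptate added; 1hr RT; 665/615 nm read.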

[17] = biological target: Beta-2 adrenergic receptor (Homo sapiens) (UniProt P07550); experiment: Adrenergic beta2 receptor (ADRB2) small molecule agonists, cell-based qHTS assay (AID 1963593);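 further: CHO cells stably overexpressing human ADRB2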
Summary of the method: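 CHO cells stably over-expressing ADRB2 were plated overnight at 37C, then dosed with compounds plus a stimulation mix containing 100uM IBMX and 25uM Ro-20-1724 for 0.5hr at room temperature. cAMP was measured by HTRF competition, 1hr.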

[18] = biological target: D(2) dopamine receptor (Homo sapiens) (UniProt P14416); experiment: Dopamine D2 receptor (DRD2) small molecule agonists, cell-based qHTS assay (AID 1963594); further: nearly all actives have a fitted effect of over 35% in size
Summary of the method: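 HEK293 cells stably expressing DRD2 were cultured 24 h at 37 C, then given Ro20-1724 (0.1 mM final) and compounds for 10 min at room temperature. NKH477 (200nM) was then added for 30 min. cAMP was read by HTRF.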

[19] = biological target: D(2) dopamine receptor (Homo sapiens) (UniProt P14416); experiment: Dopamine D2 receptor (DRD2) small molecule antagonists, cell-based qHTS assay (AID 1963595; active means well fitted inhibition curve with a large enough effect in the signal ratio in the repeat runs, with a control signal flat; the % refers to the signal ratio)
Summary of the method: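 HTRF cAMP read-out at 665 and 620 nm emission (340 nm excitation). Antagonist mode: compounds were tested against 12 nM quinpirole in DRD2-HEK293 cells, with 200 nM NKH477 raising cAMP and 0.1 mM Ro20-1724 blocking its breakdown.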

[20] = G protein-coupled receptor (GPCR) small molecule agonists, calcium flux assay: HEK293 wild type cell line counter screen (AID 1920065)
Summary of the method: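 Counter-screen of the Tox21 10K library for non-specific calcium release: dye-loaded cells received compounds in DMSO and were monitored by kinetic fluorescence (480/540 nm, 3 min). Fifteen concentrations, run in triplicate.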

Measured: Potency

Sequence of Gonadotropin-releasing hormone receptor (Homo sapiens) (P30968 whole entry, looked up): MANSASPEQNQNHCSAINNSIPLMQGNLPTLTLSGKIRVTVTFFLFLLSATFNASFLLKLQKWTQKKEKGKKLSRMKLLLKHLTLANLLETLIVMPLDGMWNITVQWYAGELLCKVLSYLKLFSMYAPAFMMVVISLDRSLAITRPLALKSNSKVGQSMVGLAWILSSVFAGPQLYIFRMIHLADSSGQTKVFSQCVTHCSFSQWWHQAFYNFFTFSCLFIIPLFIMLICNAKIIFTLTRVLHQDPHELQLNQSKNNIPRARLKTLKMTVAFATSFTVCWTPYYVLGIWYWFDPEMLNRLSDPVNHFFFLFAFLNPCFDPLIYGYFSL
Sequence of Muscarinic acetylcholine receptor M1 (Homo sapiens) (P11229 whole entry, looked up): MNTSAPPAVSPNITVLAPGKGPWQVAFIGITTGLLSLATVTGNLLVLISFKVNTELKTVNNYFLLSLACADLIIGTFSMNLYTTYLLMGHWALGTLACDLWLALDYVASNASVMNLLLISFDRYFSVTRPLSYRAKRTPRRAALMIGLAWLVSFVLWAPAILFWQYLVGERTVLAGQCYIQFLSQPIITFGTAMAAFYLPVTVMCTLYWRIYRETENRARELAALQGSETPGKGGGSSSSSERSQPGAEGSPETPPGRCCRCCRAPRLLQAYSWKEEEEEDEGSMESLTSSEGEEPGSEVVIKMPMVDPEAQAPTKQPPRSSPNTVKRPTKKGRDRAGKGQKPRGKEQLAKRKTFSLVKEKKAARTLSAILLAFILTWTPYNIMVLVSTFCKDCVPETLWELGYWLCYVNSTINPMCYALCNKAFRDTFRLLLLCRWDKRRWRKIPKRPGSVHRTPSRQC
Sequence of 5-hydroxytryptamine receptor 2A (Homo sapiens) (P28223 whole entry, looked up): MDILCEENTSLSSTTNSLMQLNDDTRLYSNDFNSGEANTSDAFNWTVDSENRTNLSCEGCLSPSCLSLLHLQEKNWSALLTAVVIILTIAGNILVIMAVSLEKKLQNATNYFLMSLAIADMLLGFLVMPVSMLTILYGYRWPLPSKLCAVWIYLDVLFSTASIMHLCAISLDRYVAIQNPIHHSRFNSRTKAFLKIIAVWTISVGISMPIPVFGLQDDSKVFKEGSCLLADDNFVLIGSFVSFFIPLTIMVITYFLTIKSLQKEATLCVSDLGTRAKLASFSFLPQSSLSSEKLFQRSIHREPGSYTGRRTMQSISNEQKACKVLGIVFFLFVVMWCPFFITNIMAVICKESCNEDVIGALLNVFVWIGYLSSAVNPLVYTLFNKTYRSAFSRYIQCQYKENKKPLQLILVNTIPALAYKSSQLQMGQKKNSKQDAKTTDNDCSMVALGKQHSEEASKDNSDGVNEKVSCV
Sequence of Beta-2 adrenergic receptor (Homo sapiens) (P07550 whole entry, looked up): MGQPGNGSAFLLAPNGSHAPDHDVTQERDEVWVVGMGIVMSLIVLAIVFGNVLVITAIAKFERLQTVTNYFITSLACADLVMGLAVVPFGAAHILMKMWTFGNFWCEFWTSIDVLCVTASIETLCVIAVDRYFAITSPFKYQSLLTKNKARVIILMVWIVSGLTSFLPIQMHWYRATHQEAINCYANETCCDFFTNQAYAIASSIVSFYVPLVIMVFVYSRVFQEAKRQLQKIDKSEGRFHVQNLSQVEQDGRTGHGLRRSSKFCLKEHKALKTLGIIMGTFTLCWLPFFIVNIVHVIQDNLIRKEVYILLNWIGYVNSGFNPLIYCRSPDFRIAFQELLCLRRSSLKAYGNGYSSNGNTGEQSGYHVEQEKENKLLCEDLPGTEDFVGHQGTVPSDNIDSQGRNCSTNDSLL
Sequence of KiSS-1 receptor (Homo sapiens) (Q969F8 whole entry, looked up): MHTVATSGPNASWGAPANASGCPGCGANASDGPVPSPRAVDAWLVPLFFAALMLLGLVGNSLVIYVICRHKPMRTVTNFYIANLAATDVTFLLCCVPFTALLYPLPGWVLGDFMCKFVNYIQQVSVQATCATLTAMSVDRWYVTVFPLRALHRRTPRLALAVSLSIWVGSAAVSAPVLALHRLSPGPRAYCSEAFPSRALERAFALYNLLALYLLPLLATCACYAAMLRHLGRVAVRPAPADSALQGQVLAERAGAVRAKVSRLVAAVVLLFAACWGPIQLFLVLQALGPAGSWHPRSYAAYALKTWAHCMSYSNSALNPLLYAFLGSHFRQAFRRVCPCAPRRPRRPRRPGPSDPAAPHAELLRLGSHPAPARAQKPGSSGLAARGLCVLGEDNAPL
Sequence of D(2) dopamine receptor (Homo sapiens) (P14416 whole entry, looked up): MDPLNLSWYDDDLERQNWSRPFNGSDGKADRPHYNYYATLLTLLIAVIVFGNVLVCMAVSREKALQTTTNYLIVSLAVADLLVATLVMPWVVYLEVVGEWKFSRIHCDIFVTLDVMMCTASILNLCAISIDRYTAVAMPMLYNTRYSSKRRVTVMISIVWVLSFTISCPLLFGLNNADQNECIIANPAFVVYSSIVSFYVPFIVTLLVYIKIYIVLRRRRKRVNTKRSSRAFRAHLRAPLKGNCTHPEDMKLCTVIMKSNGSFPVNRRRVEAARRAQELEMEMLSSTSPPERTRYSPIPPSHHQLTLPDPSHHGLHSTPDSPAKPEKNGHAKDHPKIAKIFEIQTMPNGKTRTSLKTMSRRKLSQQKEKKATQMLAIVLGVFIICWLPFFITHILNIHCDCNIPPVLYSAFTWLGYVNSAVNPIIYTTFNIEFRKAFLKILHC

C=C(C)C1CC=C(C)CC1 (stereo unspecified)
not listed: [20]
inactive: all other assays above

NS(=O)(=O)c1cc2c(cc1Cl)NC=NS2(=O)=O
not listed: [1] | [19]
inactive: all other assays above

O=[N+]([O-])c1cccc(Cl)c1
not listed: [2]
inactive: all other assays above

OC[C@@H](O)[C@@H](O[C@@H]1O[C@H](CO)[C@H](O)[C@H](O)[C@H]1O)[C@H](O)[C@@H](O)CO
not listed: [1] | [17]
inactive: all other assays above

NC(=O)N1c2ccccc2C=Cc2ccccc21
inactive: [1] | [2] | [3] | [20] | [6] | [7] | [14] | [15] | [16] | [18] | [19]

O=C(O)c1cccc(C(=O)O)c1
not listed: [4] | [5] | [9] | [20]
inactive: all other assays above

Cc1cccc(C)c1
not listed: [4] | [5] | [9] | [12] | [17]
inactive: all other assays above

Cc1occc(=O)c1O
not listed: [2] | [4] | [5] | [9] | [15]
inactive: all other assays above
